Common to all, as to assay: NCI-60 one-dose screen, 48 h (100 = growth as untreated, 0 = no growth, -100 = all killed)
What all share (details): 10 µM unless noted

The subject of experiment [1] is T-47D breast.
Experiment [2] has as its system BT-549 breast.
For experiment [3], the system named is MDA-MB-435 melanoma.
Experiment [4] relates to SW-620 colon.
Experiment [5] relates to MCF7 breast.
In experiment [6] the test system is HCT-116 colon.
In experiment [7] the test system is HCC-2998 colon.
Experiment [8] deals with KM12 colon.

The panel holds about 83,000 compounds, 20% with a hit somewhere; the sample as a whole holds those more often.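 Compound tested at a single concentration for 48 hours in 96-well plates; a percent growth value below 10 was scored as active.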 Values without a mark were called inactive. Calls of active or inactive are those of the source.

`CCCNCC(=O)Nc1ccc(C(=O)OC(C)(C)CC)cc1`: the growth was 103% in experiment [1]; 77.4% in experiment [2]; 113% in experiment [3]; 105% in experiment [4]; 103% in experiment [5]; 84.1% in experiment [6]. The growth in experiment [7] was 99.9%; in experiment [8], 104%.

For the compound `[2H]c1nc(Nc2ncc(F)c(-c3cc(F)c4nc(C)n(C(C)C)c4c3)n2)c([2H])c([2H])c1CN1CCN(C([2H])([2H])C([2H])([2H])[2H])CC1`, the growth is 54.6% in experiment [1]; 51.3% in experiment [2]; 51.7% in experiment [3]; 43.5% in experiment [4]; 30.3% in experiment [5]; 26.1% in experiment [6]. Moreover, the growth in experiment [7] was 82.4%; in experiment [8] it was 40.5%.

As to `Cc1ccccc1NC(=O)CN(C)C`, the growth in experiment [1] was 95.6%; in experiment [2] it was 106%; in experiment [3] it was 108%; in experiment [4], 108%; in experiment [5], 97.4%; in experiment [6] it was 101%. Also, the results for the growth in experiment [7] and in experiment [8] were 116% and 107%, respectively.

In the case of `O=C(NCCOCCOCCNc1cccc2c1C(=O)N(C1CCCNC1=O)C2=O)c1cc2c(o1)C(=O)c1ccccc1C2=O` (stereo unspecified), the growth is 14.9% in experiment [1]; -94.7% (active) in experiment [2]; -94.1% (active) in experiment [3]; -6.93% (active) in experiment [4]; -63.3% (active) in experiment [5]; 0.0602% (active) in experiment [6]. In addition, the results for the growth in experiment [7] and in experiment [8] were -56.2% (active) and -14.2% (active), respectively.

Consider `COc1ccc(-c2nc3ncccn3c2/C=C/C(=O)c2cc(OC)c(OC)c(OC)c2)cc1`, for which the growth in experiment [1] is 17.8%; in experiment [2] it was 15.6%; in experiment [3] it was 15.2%; in experiment [4], -1.58% (active); in experiment [5] it was 3.17% (active); in experiment [6] it was -84.8% (active). Also, the growth in experiment [7] is -58.4% (active); in experiment [8], -56.9% (active).

Regarding `COc1ccc(-c2cncnc2N)cc1OC`, the growth is -95.7% (active) in experiment [1]; 99.2% in experiment [2]; 104% in experiment [3]; 101% in experiment [4]; 103% in experiment [5]; 94.8% in experiment [6]. Moreover, the figures for the growth in experiment [7] and in experiment [8] were 103% and 109%, respectively.

Turning to `Cn1ccc(Cc2cnc(N)s2)n1`, the growth in experiment [1] is 101%; in experiment [2] it was 102%; in experiment [3], 101%; in experiment [4], 98.9%; in experiment [5], 101%; in experiment [6], 108%. Moreover, the figures for the growth in experiment [7] and in experiment [8] were 100% and 103%, respectively.

Consider `O=C(c1ccccc1)c1ccc(N2C(=O)C3C4c5ccccc5C(/C=C/C(=O)c5ccccn5)(c5ccccc54)C3C2=O)cc1` (stereo unspecified), for which the growth in experiment [1] was 27%; in experiment [2], 22.2%; in experiment [3] it was 4.74% (active); in experiment [4], 3.76% (active); in experiment [5], 19%; in experiment [6], -27.4% (active). Besides, the growth in experiment [7] was 25.3%; in experiment [8], 9.88% (active).

Regarding `O=C1/C(=C/c2ccccc2[N+](=O)[O-])COc2ccc(O)c(O)c21`, the growth is 12.4% in experiment [1]; 21.3% in experiment [2]; -62.2% (active) in experiment [3]; -38.7% (active) in experiment [4]; 6.98% (active) in experiment [5]; -15.4% (active) in experiment [6]. The growth in experiment [7] was -46.5% (active); in experiment [8], -3.65% (active).

On to `CCOC(=O)C1C(=O)C=C(c2cnccn2)CC1c1ccc(OC)c(OC)c1` (stereo unspecified), for which the growth was 83.5% in experiment [1]; 71.5% in experiment [2]; 106% in experiment [3]; 106% in experiment [4]; 93.1% in experiment [5]; 79.7% in experiment [6]. The growth was 99% in experiment [7] and 102% in experiment [8].

Regarding `COc1cc2c(=O)n(CCCn3ccnc3)c3c4cc5c(cc4ccc3c2cc1OC)OCO5`, the growth in experiment [1] is -10.9% (active); in experiment [2], 28.4%; in experiment [3] it was -25.3% (active); in experiment [4], 11%; in experiment [5] it was 4.23% (active); in experiment [6] it was -62.1% (active). The growth in experiment [7] is 33.3%; in experiment [8], 8.03% (active).

With `COc1ccccc1C(=O)NC(=S)Nc1ccc(-c2nc3ccccc3[nH]2)cc1`, the growth in experiment [1] is 80.3%; in experiment [2], 32.3%; in experiment [3], 50.3%; in experiment [4], 43.5%; in experiment [5], 21.3%; in experiment [6], 13.8%. Also, the growth in experiment [7] is 85.9%; in experiment [8], 53.2%.

`CN1CCN(c2ccc(Nc3ncc(Cl)c(NC[C@@H]4CCCO4)n3)cc2)CC1`: the growth in experiment [1] was 62.2%; in experiment [2] it was 33.3%; in experiment [3], 44%; in experiment [4], 7.44% (active); in experiment [5], 9.61% (active); in experiment [6], 4.74% (active). In addition, the growth in experiment [7] was 60.7%; in experiment [8] it was 9.71% (active).

For the compound `CCOC(=O)c1c(C)[nH]c(C(=O)CCC(=O)OC)c1C`, the growth in experiment [1] is 101%; in experiment [2], 84.5%; in experiment [3] it was 103%; in experiment [4], 108%; in experiment [5], 98%; in experiment [6], 81%. Further, the growth in experiment [7] is 99.2%; in experiment [8], 103%.

For `COc1ccccc1NC(=O)Nc1ccc(-c2nc3ccccc3o2)cc1`, the growth in experiment [1] is 68.1%; in experiment [2] it was 92.3%; in experiment [3], 104%; in experiment [4], 111%; in experiment [5] it was 99%; in experiment [6] it was 93.7%. The results for the growth in experiment [7] and in experiment [8] were 106% and 105%, respectively.

On to `COc1ccc(-c2cc(-c3cc(OC)ccc3O)[nH]c(=O)c2C#N)cc1`, for which the growth in experiment [1] was 45.6%; in experiment [2], 22.1%; in experiment [3], -0.171% (active); in experiment [4], 34.4%; in experiment [5], 46.4%; in experiment [6], 33.6%. Moreover, the growth in experiment [7] is 72.9%; in experiment [8], 41.8%.

Turning to `CN(C)CCN1C(=O)c2cccc3c(-c4ccc(-c5nc6c7ccccc7c7ccccc7c6[nH]5)cc4)ccc(c23)C1=O`, the growth in experiment [1] is 86.7%; in experiment [2] it was 104%; in experiment [3], 114%; in experiment [4] it was 86%; in experiment [5] it was 36.2%; in experiment [6], 65.1%. In addition, the growth in experiment [7] is 104%; in experiment [8] it was 75.8%.

Turning to `CCOC(=O)C1=C(C)NC(SCc2nnc(-c3ccc(Cl)cc3)o2)=NC1c1ccc(Cl)cc1Cl` (stereo unspecified), the growth in experiment [1] was 47.4%; in experiment [2], 89.7%; in experiment [3], 69%; in experiment [4], 66.2%; in experiment [5], 32%; in experiment [6] it was 28.8%. For the same compound, the growth in experiment [7] is 84.5%; in experiment [8], 63.4%.

For the compound `C=C1C(=O)O[C@H]2[C@H]1CC/C(COC(=O)/C=C\C(=O)NCc1ccc(Cn3c(=O)sn(CCCC)c3=O)cc1)=C\CC[C@@]1(C)O[C@@H]21`, the growth in experiment [1] is -39% (active); in experiment [2], -73.3% (active); in experiment [3], -73.9% (active); in experiment [4], -45.5% (active); in experiment [5], -43% (active); in experiment [6] it was -77.5% (active). The results for the growth in experiment [7] and in experiment [8] were -80.3% (active) and -59.7% (active), respectively.

For the compound `CC(C)CCC[C@@H](C)[C@H]1CCC2C3=CCn4c(=O)ccc(=O)n4C3CC[C@@]21C` (stereo partly specified), the growth in experiment [1] was -75.2% (active); in experiment [2], -30.9% (active); in experiment [3], -87.1% (active); in experiment [4] it was -65.5% (active); in experiment [5], -92.5% (active); in experiment [6] it was -100% (active). The growth was -93.1% (active) in experiment [7] and -97.5% (active) in experiment [8].

Take `COc1cc(C2CC(c3ccc(Nc4nc(Nc5ccc(F)cc5)nc(Nc5ccc(Cl)cc5)n4)cc3)=NN2C(C)=O)cc(OC)c1OC` (stereo unspecified): the growth in experiment [1] is 19%; in experiment [2] it was 13.4%; in experiment [3], 95.7%; in experiment [4] it was 87%; in experiment [5], 46.6%; in experiment [6] it was 55.1%. For the same compound, the growth is 89.3% in experiment [7] and 71.2% in experiment [8].

Regarding `C=C(C=O)C1CCC2(C(=O)O)CCC3(C)C(CCC4C5(C)CCC(O)C(C)(C)C5CCC43C)C12` (stereo unspecified), the growth in experiment [1] was 45%; in experiment [2] it was 17.4%; in experiment [3], 16%; in experiment [4] it was -14.5% (active); in experiment [5] it was 6.07% (active); in experiment [6], -92.3% (active). Moreover, the values for the growth in experiment [7] and in experiment [8] were -85.2% (active) and -87.8% (active), respectively.

For `Cn1cc(-c2ccc3nc(-c4ccc(CC(=O)Nc5cc(C(C)(C)C)no5)cc4)cnc3c2)cn1`, the growth in experiment [1] was 26% [30 µM]; in experiment [2] it was 53.3% [30 µM]; in experiment [3], 26.2% [30 µM]; in experiment [4], 34.5% [30 µM]; in experiment [5], 87.1% [30 µM]; in experiment [6] it was 15.3% [30 µM]. Moreover, the growth in experiment [7] is 47.3% [30 µM]; in experiment [8] it was 6.95% [30 µM] (active).

On to `CCN(CC)CCCC(C)NCc1ccccc1` (stereo unspecified), for which the growth in experiment [1] was 105%; in experiment [2] it was 85.2%; in experiment [3], 100%; in experiment [4], 105%; in experiment [5], 93.8%; in experiment [6], 90.8%. Moreover, the values for the growth in experiment [7] and in experiment [8] were 99.5% and 96.9%, respectively.

With `Cc1c(C)c2c(c(C)c1NC(=O)/C=C\C(=O)O)CCC(C)(CCCC(C)CCCC(C)CCCC(C)C)O2` (stereo unspecified), the growth was 54.5% in experiment [1]; -58.5% (active) in experiment [2]; 50.9% in experiment [3]; 30% in experiment [4]; 51.2% in experiment [5]; 4.08% (active) in experiment [6]. Further, the growth in experiment [7] is 79.8%; in experiment [8], 29.2%.

In the case of `O=C1NC(=S)S/C1=C\N1N=C(c2ccc(Cl)cc2)CC1c1ccc(F)cc1` (stereo unspecified), the growth in experiment [1] was 72.2%; in experiment [2], 100%; in experiment [3], 97.2%; in experiment [4] it was 92.1%; in experiment [5] it was 71.9%; in experiment [6], 81.9%. Moreover, the growth was 100% in experiment [7] and 87.4% in experiment [8].

`COc1cc2c(cc1OC)-c1ccc3cc4c(cc3c1N(CCCN(C)C)C2)OCO4`: the growth was 54.6% in experiment [1]; 41.2% in experiment [2]; 44% in experiment [3]; 25.2% in experiment [4]; 26% in experiment [5]; 9.53% (active) in experiment [6]. Further, the growth in experiment [7] is 64.6%; in experiment [8] it was 38.4%.

(Values after PubChem BioAssay (NCI).)
